# PubChem BioAssay (NCATS)
# Where “and” joins values, the source holds several entries; their conditions need not be identical. Equal entries are not always repeated. Results filed as inconclusive are left out. Entries that show only a call come without a potency. The source holds several records for some structures; these can differ, active in one and inactive in another. Calls of active or inactive are those of the source. Calls come from the whole dose curve; as a rule, active = well fitted curve in the direction sought with a large enough effect; inconclusive = small, poorly fitted or top-dose-only effect, or another doubt; inactive = no such curve, though single readings can be large; an effect the other way counts as inactive or inconclusive.
# Tests used:
# [1] = target: Glutathione peroxidase 1 (Homo sapiens) (UniProt P07203); assay: Primary qHTS Assay for Inhibitors of Recombinant Selenoprotein Glutathione Peroxidase 1 (GPX1) (AID 1845191); note: nearly all actives have a fitted effect of over 65% in size; note: potency is the fitted concentration of half-maximal effect
# Outline: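 10 nM GPX1 + cpd, 30 min RT; start w/ 1 mM GSH, 0.5 mM cumene hydroperoxide, 0.5 mM NADPH, 100 nM GR, 0.01% BSA; buffer 50 mM Tris-HCl pH 7.5, 2 mM EDTA, 150 mM NaCl; Fl 340/450, 0 & 15 min.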
# [2] = target: Phospholipid hydroperoxide glutathione peroxidase GPX4 (Homo sapiens) (UniProt P36969); assay: Primary qHTS Assay for Inhibitors of Recombinant Selenoprotein Glutathione Peroxidase 4 (GPX4) (AID 1845192); note: nearly all actives have a fitted effect of over 65% in size; note: potency is the fitted concentration of half-maximal effect
# Outline: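 NADPH consumption, followed by fluorescence at 340/450 nm between 0 and 15 min, reports GPX4 activity via coupled glutathione reductase (100 nM). Enzyme 200 nM was pre-exposed to compound 30 min; 0.5 mM cumene hydroperoxide and 1 mM GSH served as substrates.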
# [3] = target: Luciferin 4-monooxygenase (Photinus pyralis) (UniProt P08659); assay: Primary firefly luciferase (FLuc) qHTS assay for identification of artifact compounds. (AID 1845220); settings: outcome: dose series up to 54.1 µM unless noted; note: nearly all actives have a fitted effect of over 60% in size
# Outline: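 FLuc 10 nM; luciferin 10 uM; ATP 10 uM; Tris-acetate pH 7.6, Mg-acetate 10 mM; 15 min RT preincubation; 5 min reaction; luminescence.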
# [4] = Primary fluorescence-based thiol-reactive (MSTI) qHTS assay for identification of artifact compounds. (AID 1845221); note: nearly all actives have a fitted effect of over 65% in size; note: potency is the fitted concentration of half-maximal effect
# Outline: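 Thiol-reactive compounds detected by quenching of 4 uM MSTI fluorescence (525/598 nm) after 1 h room-temperature dark incubation in PBS pH 7.4, 2% DMSO. qHTS titration; percent inhibition Hill-fitted against Acetyl-MSTI/MSTI controls.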
# [5] = system: Nanoluciferase (engineered Oplophorus gracilirostris luciferase); assay: Primary Nanoluciferase (NLuc) qHTS assay for identification of artifact compounds. (AID 1845222);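 note: NLuc secreted into diluted conditioned medium of S16 cells; series mostly up to about 54 µM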
# Outline: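 NLuc from S16 cell medium (1:55) plus test compounds, 15 min, room temperature. Luminescence after Nano-Glo (1:100) addition, 5 min.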
# [6] = Primary redox qHTS assay for identification of artifact compounds. (AID 1845223)
# Outline: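 Amplex Red (25 uM) and HRP (250 mU/mL) in HBSS, with compounds for 15 min, then 250 uM DTT for 30 min, room temperature, dark. Fluorescence 525/598 nm read; normalized to DMSO and 10 uM DA3003; Hill fit.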
# Phospholipid hydroperoxide glutathione peroxidase GPX4 (Homo sapiens), sequence (P36969 whole entry, looked up): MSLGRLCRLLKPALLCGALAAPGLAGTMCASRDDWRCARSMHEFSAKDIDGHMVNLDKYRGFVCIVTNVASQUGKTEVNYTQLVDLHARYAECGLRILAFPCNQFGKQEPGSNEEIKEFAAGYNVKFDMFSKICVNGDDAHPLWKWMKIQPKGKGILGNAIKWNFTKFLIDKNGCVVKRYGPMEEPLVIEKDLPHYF
# Glutathione peroxidase 1 (Homo sapiens), sequence (P07203 whole entry, looked up): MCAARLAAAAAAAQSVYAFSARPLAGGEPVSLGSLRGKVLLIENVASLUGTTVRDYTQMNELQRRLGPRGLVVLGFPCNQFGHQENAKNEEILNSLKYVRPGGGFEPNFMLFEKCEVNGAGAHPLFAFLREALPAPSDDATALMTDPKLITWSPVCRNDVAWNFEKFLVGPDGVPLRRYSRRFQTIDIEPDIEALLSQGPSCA
SMILES,Potency [1],Potency [2],outcome [3],Potency [4],outcome [5],outcome [6]
CS(=O)(=O)c1ccc([C@@H](O)[C@@H](CF)NC(=O)C(Cl)Cl)cc1,inactive,inactive,inactive,inactive,inactive,inactive
NCC(=O)CCC(=O)O,inactive,inactive,,,,
CC(C)(O)c1ccccc1CC[C@@H](SCC1(CC(=O)O)CC1)c1cccc(/C=C/c2ccc3ccc(Cl)cc3n2)c1,inactive,inactive,inactive,inactive,inactive,inactive
COc1ccc2c(c1)C(=O)N(CCc1ccc(S(=O)(=O)NC(=O)NC3CCCCC3)cc1)C(=O)C2(C)C,inactive,,inactive,inactive,inactive,inactive
C[C@]12CC[C@@H]3c4ccc(O)cc4CC[C@H]3[C@@H]1CC[C@@H]2OC(=O)CCC1CCCC1,inactive,,inactive,inactive,inactive,inactive
OCC(O)CN1CCN(c2ccccc2)CC1 (centres undefined),inactive,inactive,inactive,inactive,inactive,inactive
Cc1ccc(C(C)C)cc2c(C)ccc1-2,,inactive,,,,
O=C1O[C@H](CO)[C@@H](O)[C@H](O)[C@H]1O,inactive,inactive,,,,
c1ccc(CN(CC2=NCCN2)c2ccccc2)cc1,inactive,,inactive,inactive,inactive,inactive
CCOC(=O)[C@H](CCc1ccccc1)N[C@@H](C)C(=O)N1C(=O)N(C)C[C@H]1C(=O)O,inactive,inactive,inactive,inactive,inactive,inactive
C[C@@H]1C[C@H]2[C@@H]3C[C@H](F)C4=CC(=O)C=C[C@]4(C)[C@@]3(F)[C@@H](O)C[C@]2(C)[C@@]1(O)C(=O)CO,inactive,inactive,inactive,inactive,inactive,inactive
O=C1Nc2ccc(Cl)cc2[C@@](C#CC2CC2)(C(F)(F)F)O1,inactive,inactive,inactive,inactive,inactive,inactive
c1ccc2c(CC3=NCCN3)cccc2c1,inactive,inactive,,,,
Oc1cccc(O)c1,inactive,inactive,,,,
O=C(Oc1ccccc1C(=O)O)c1ccccc1O,inactive,inactive,,,,
NC(CSCC(=O)O)C(=O)O (centres undefined),inactive,inactive,,,,

SMILES,Potency [1],Potency [2],outcome [3],Potency [4],outcome [5],outcome [6]
CC/C=C(\C(=O)N[C@@H]1C(=O)N2C(C(=O)OCOC(=O)C(C)(C)C)=C(COC(N)=O)CS[C@H]12)c1csc(N)n1,9.04 µM (active),11.2 µM (active) and inactive,inactive,inactive,inactive,inactive
Nc1nc2c(ncn2CCC(CO)CO)c(=O)[nH]1,inactive,inactive,inactive,inactive,inactive,inactive
Cc1cc(C(C#N)c2ccc(Cl)cc2)c(Cl)cc1NC(=O)c1cc(I)cc(I)c1O (centres undefined),inactive,inactive,,inactive,inactive,inactive
CCCCN1CCCC[C@H]1C(=O)Nc1c(C)cccc1C,inactive,inactive,inactive,inactive,inactive,inactive
CC(C)(C)C(=O)C(Oc1ccc(Cl)cc1)n1ccnc1 (centres undefined),inactive,inactive,inactive,inactive,inactive,inactive
O=C(CCCN1CCN(c2ccccn2)CC1)c1ccc(F)cc1,inactive,inactive,inactive,inactive,inactive,inactive
COc1ccc2cc1Oc1ccc(cc1)C[C@H]1c3c(cc4c(c3Oc3cc5c(cc3OC)CCN(C)[C@@H]5C2)OCO4)CCN1C,inactive,inactive,inactive,inactive,inactive,inactive
CN(C)CCN(Cc1ccccc1)c1ccccn1,,inactive,,,,
CC(=O)NC(Cc1ccccc1)C(=O)O (centres undefined),inactive,inactive,inactive [at 86.2 µM],11.2 µM (active),inactive,inactive
CCOC(CN1CCN(CC(C)C(=O)c2ccccc2)CC1)c1ccccc1 (centres undefined),inactive,inactive,inactive,,inactive,
Nc1ccc(S(=O)(=O)NC(=O)c2ccccc2)cc1,inactive,inactive,,,,
CN1CCOC(c2ccccc2)c2ccccc2C1 (centres undefined),inactive,inactive,inactive,inactive,inactive,inactive
O=c1[nH]cnc2c1ncn2[C@@H]1O[C@H](CO)[C@@H](O)[C@H]1O,inactive,,inactive,inactive,inactive,inactive
COc1ccc2[nH]c(S(=O)Cc3ncc(C)c(OC)c3C)nc2n1 (centres undefined),9.04 µM (active) and inactive and 11.4 µM (active),inactive,inactive,inactive,inactive,inactive
CCOc1nc2cccc(C(=O)O)c2n1Cc1ccc(-c2ccccc2-c2nn[nH]n2)cc1,inactive,,inactive,inactive,,inactive
